# Source: publication PMC8384837, “Expanding the binding specificity for RNA recognition by a PUF domain”
# What was measured:
# Experiment in all cases: yeast three-hybrid, YBZ-1, SC-Leu-His + 0.5 mM 3-AT, 4 days
# Settings in all cases: tags: N-Gal4 AD-HA kept; label: inside an RPR1-promoter hybrid RNA with tandem MS2 sites; ssRNA
# PUM1 PUF domain R4-DHQ = PUM1 PUF domain R4-DHQ (Homo sapiens, UniProt Q14671 828-1176, N971D)
# How it was run: (§1)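 Repeat regions from input (SC-Leu) and selection (SC-Leu-His + 0.5 mM 3-AT) plates were PCR-amplified and Illumina-sequenced after four days of growth. The cells were strain YBZ-1 with a LexA–MS2 coat fusion and a HIS3 reporter, co-expressing Pumilio-1 PUF domain libraries and matching RNA elements from a centromeric plasmid. The interaction score is the log change in variant frequency from input to selection, taken in log2 with a pseudocount of 1 for absent variants.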
# PUM1 PUF domain R4-CRG = PUM1 PUF domain R4-CRG (Homo sapiens, UniProt Q14671 828-1176, N971C;H972R;Q975G)
# Sequence of PUM1 PUF domain R4-CRG (Q14671 828-1176 N971C/H972R/Q975G): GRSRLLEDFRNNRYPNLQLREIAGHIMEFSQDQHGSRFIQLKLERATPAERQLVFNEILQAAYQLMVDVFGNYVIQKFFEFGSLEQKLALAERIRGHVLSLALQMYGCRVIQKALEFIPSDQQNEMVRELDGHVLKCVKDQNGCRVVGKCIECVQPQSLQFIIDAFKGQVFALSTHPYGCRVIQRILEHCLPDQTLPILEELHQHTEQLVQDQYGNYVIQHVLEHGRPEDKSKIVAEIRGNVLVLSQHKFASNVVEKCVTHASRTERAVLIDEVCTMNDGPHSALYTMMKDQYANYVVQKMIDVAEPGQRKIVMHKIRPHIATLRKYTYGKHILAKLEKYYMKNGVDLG
# How it was run: as §1
# PUM1 PUF domain R4-HNL = PUM1 PUF domain R4-HNL (Homo sapiens, UniProt Q14671 828-1176, N971H;H972N;Q975L)
# Sequence of PUM1 PUF domain R4-HNL (Q14671 828-1176 N971H/H972N/Q975L): as the sequence (Q14671 828-1176 N971C/H972R/Q975G) above, with C144H, R145N, G148L counted along it
# How it was run: as §1
# PUM1 PUF domain R4-DWS = PUM1 PUF domain R4-DWS (Homo sapiens, UniProt Q14671 828-1176, N971D;H972W;Q975S)
# Sequence of PUM1 PUF domain R4-DWS (Q14671 828-1176 N971D/H972W/Q975S): as the sequence (Q14671 828-1176 N971C/H972R/Q975G) above, with C144D, R145W, G148S counted along it
# How it was run: as §1
# PUM1 PUF domain R5-RHA = PUM1 PUF domain R5-RHA (Homo sapiens, UniProt Q14671 828-1176, C1007R;R1008H;Q1011A)
# Sequence of PUM1 PUF domain R5-RHA (Q14671 828-1176 C1007R/R1008H/Q1011A): as the sequence (Q14671 828-1176 N971C/H972R/Q975G) above, with C144N, R145H, G148Q, C180R, R181H, Q184A counted along it
# How it was run: as §1
# PUM1 PUF domain R5-GVQ = PUM1 PUF domain R5-GVQ (Homo sapiens, UniProt Q14671 828-1176, C1007G;R1008V)
# Sequence of PUM1 PUF domain R5-GVQ (Q14671 828-1176 C1007G/R1008V): as the sequence (Q14671 828-1176 N971C/H972R/Q975G) above, with C144N, R145H, G148Q, C180G, R181V counted along it
# How it was run: as §1
# PUM1 PUF domain R5-ESE = PUM1 PUF domain R5-ESE (Homo sapiens, UniProt Q14671 828-1176, C1007E;R1008S;Q1011E)
# Sequence of PUM1 PUF domain R5-ESE (Q14671 828-1176 C1007E/R1008S/Q1011E): as the sequence (Q14671 828-1176 N971C/H972R/Q975G) above, with C144N, R145H, G148Q, C180E, R181S, Q184E counted along it
# How it was run: as §1
# PUM1 PUF domain R5-LYS = PUM1 PUF domain R5-LYS (Homo sapiens, UniProt Q14671 828-1176, C1007L;R1008Y;Q1011S)
# Sequence of PUM1 PUF domain R5-LYS (Q14671 828-1176 C1007L/R1008Y/Q1011S): as the sequence (Q14671 828-1176 N971C/H972R/Q975G) above, with C144N, R145H, G148Q, C180L, R181Y, Q184S counted along it
# How it was run: as §1
# PUM1 PUF domain R4-VGY = PUM1 PUF domain R4-VGY (Homo sapiens, UniProt Q14671 828-1176, N971V;H972G;Q975Y)
# Sequence of PUM1 PUF domain R4-VGY (Q14671 828-1176 N971V/H972G/Q975Y): as the sequence (Q14671 828-1176 N971C/H972R/Q975G) above, with C144V, R145G, G148Y counted along it
# How it was run: as §1
# PUM1 PUF domain R1-KYQ = PUM1 PUF domain R1-KYQ (Homo sapiens, UniProt Q14671 828-1176, S863K;R864Y)
# Sequence of PUM1 PUF domain R1-KYQ (Q14671 828-1176 S863K/R864Y): as the sequence (Q14671 828-1176 N971C/H972R/Q975G) above, with S36K, R37Y, C144N, R145H, G148Q counted along it
# How it was run: as §1
# Sequence of PUM1 PUF domain R4-DHQ (Q14671 828-1176 N971D): as the sequence (Q14671 828-1176 N971C/H972R/Q975G) above, with C144D, R145H, G148Q counted along it
sequence,measurement,setting,value
GGCUAGAACUAGUGGAUCCCCCGGCGCCCGGCGGCUCGAGCCCGGGUAAGUGUAUAUAGUCUGCAUGCCGCCGGGCGCCAUGCCUGCAGGUCGACUCUAGAAAACAUG,binding signal,PUM1 PUF domain R4-DHQ,5.32 log2 enrichment (interaction score)
same,binding signal,PUM1 PUF domain R4-CRG,1.29 log2 enrichment (interaction score)
same,binding signal,PUM1 PUF domain R4-HNL,3.45 log2 enrichment (interaction score)
same,binding signal,PUM1 PUF domain R4-DWS,5.96 log2 enrichment (interaction score)
GGCUAGAACUAGUGGAUCCCCCGGCGCCCGGCGGCUCGAGCCCGGGUAAGUGUCAAUAGUCUGCAUGCCGCCGGGCGCCAUGCCUGCAGGUCGACUCUAGAAAACAUG,binding signal,PUM1 PUF domain R5-RHA,5.53 log2 enrichment (interaction score)
GGCUAGAACUAGUGGAUCCCCCGGCGCCCGGCGGCUCGAGCCCGGGUAAGUGUGAAUAGUCUGCAUGCCGCCGGGCGCCAUGCCUGCAGGUCGACUCUAGAAAACAUG,binding signal,PUM1 PUF domain R5-GVQ,2.24 log2 enrichment (interaction score)
same,binding signal,PUM1 PUF domain R5-ESE,2.77 log2 enrichment (interaction score)
GGCUAGAACUAGUGGAUCCCCCGGCGCCCGGCGGCUCGAGCCCGGGUAAGUGUUAAUAGUCUGCAUGCCGCCGGGCGCCAUGCCUGCAGGUCGACUCUAGAAAACAUG,binding signal,PUM1 PUF domain R5-RHA,5.76 log2 enrichment (interaction score)
same,binding signal,PUM1 PUF domain R5-LYS,3.82 log2 enrichment (interaction score)
same,binding signal,PUM1 PUF domain R5-GVQ,2.71 log2 enrichment (interaction score)
GGCUAGAACUAGUGGAUCCCCCGGCGCCCGGCGGCUCGAGCCCGGGUAAGUGUACAUAGUCUGCAUGCCGCCGGGCGCCAUGCCUGCAGGUCGACUCUAGAAAACAUG,binding signal,PUM1 PUF domain R4-DHQ,2.4 log2 enrichment (interaction score)
same,binding signal,PUM1 PUF domain R4-HNL,2.04 log2 enrichment (interaction score)
same,binding signal,PUM1 PUF domain R4-DWS,2.51 log2 enrichment (interaction score)
GGCUAGAACUAGUGGAUCCCCCGGCGCCCGGCGGCUCGAGCCCGGGUAAGUGUAAAUAGUCUGCAUGCCGCCGGGCGCCAUGCCUGCAGGUCGACUCUAGAAAACAUG,binding signal,PUM1 PUF domain R5-RHA,2.93 log2 enrichment (interaction score)
same,binding signal,PUM1 PUF domain R4-CRG,4.02 log2 enrichment (interaction score)
same,binding signal,PUM1 PUF domain R4-DWS,2.39 log2 enrichment (interaction score)
same,binding signal,PUM1 PUF domain R5-LYS,3.11 log2 enrichment (interaction score)
same,binding signal,PUM1 PUF domain R4-VGY,2.38 log2 enrichment (interaction score)
GGCUAGAACUAGUGGAUCCCCCGGCGCCCGGCGGCUCGAGCCCGGGUAAGUGUAAAUCGUCUGCAUGCCGCCGGGCGCCAUGCCUGCAGGUCGACUCUAGAAAACAUG,binding signal,PUM1 PUF domain R1-KYQ,4.96 log2 enrichment (interaction score)
